# Assay results published in PubChem BioAssay (EPA / NIEHS).
# Values joined by “and” are separate entries in the source; they are usually repeats but may differ in a detail not shown here. Equal values may be shown once. More than one record can exist for a structure, and the calls need not agree. Active and inactive are the calls of the source. Rule for the calls: active = hit-call score of the fitted dose curve at least 0.9, where 1 is the maximum; inactive = score below 0.9.
# Read-out: Vascular cell adhesion molecule 1 (VCAM1), VCAM1 (gene 7412)
# Test: BSK_hDFCGF_VCAM1: BioMAP Diversity Plus: hDFCGF Assay for Vascular cell adhesion molecule 1 (VCAM1) Biomarker Activity (AID 2283065)
# Settings: primary human foreskin fibroblasts; actives raise or lower the signal
# Description: BSK_hDFCGF is a cell-based, multiplexed-readout assay that uses foreskin fibroblast, a human skin primary cell, with measurements taken at 24 hours after chemical dosing in a 96-well plate.BSK_hDFCGF_VCAM1 is an assay component measured in the BSK_hDFCGF assay. It measures VCAM-1 antibody related to regulation of gene expression using ELISA technology.Data from the assay component BSK_hDFCGF_VCAM1 was analyzed into 1 assay endpoint. This assay endpoint, BSK_hDFCGF_VCAM1, was analyzed with bidirectional fitting relative to DMSO as the negative control and baseline of activity. Using a type of binding reporter, gain or loss-of-signal activity can be used to understand changes in the signaling as they relate to the gene VCAM1. Furthermore, this assay endpoint can be referred to as a primary readout, because this assay has produced multiple assay endpoints where this one serves a signaling function. To generalize the intended target to other relatable targets, this assay endpoint is annotated to the cell adhesion molecules intended target family, where the subfamily is Immunoglobulin CAM.
# The levels of cell surface (or secreted, indicated by the prefix "s") biomarker endpoints were measured by ELISA. Overt cytotoxicity to cells in confluent adherent cultures (all systems other than the BT system) was assessed by measuring total protein levels using sulforhodamine B (SRB) staining in parallel cultures at the time of biomarker measurements, indicated as SRB endpoints. For proliferation assays for adherent cell types, individual cell types are cultured at sub-confluence and relative cell numbers quantified by SRB staining at time points optimized for each system (48 h: 3C and CASM3C systems; 72 h: BT and HDF3CGF systems; 96 h: SAg system). SRB was performed by staining cells with 0.1% SRB after fixation with 10% TCA and reading wells at 560 nm.Viability and proliferation of PBMC (T cells) was quantified by Alamar Blue reduction for the SAg and BT systems. For PBMC viability (referred to as PBMC Cytotoxicity within the assay endpoint names), cells were plated (75,000/well in a 96-well plate) and then chemical samples added for 1 h before addition of activators, SEB and TSST-1 (20 ng/mL final concentration each). Cells were incubated for 90 h. Then, Alamar Blue (20 uL/well) (Invitrogen, Cat DAL1100) was added for 6 h, and the plates were read with a fluorescence microplate reader at 546/580 nm (excitation/emission). For PBMC proliferation, cells were plated and activated as above but incubated for only 16 h prior to addition of Alamar Blue. Plates were read after 6 h.
Structure (SMILES),outcome,AC50
ClC1=C(Cl)[C@]2(Cl)[C@@H]3[C@@H]4C[C@@H]([C@H]5O[C@@H]45)[C@@H]3[C@@]1(Cl)C2(Cl)Cl,inactive,–
CCC(C)(c1ccc(O)cc1)c1ccc(O)cc1,–,20 µM (active)
Oc1ccc(Cl)cc1Cl,inactive,–
Cc1cc2c3c(c1)C(c1ccccc1)=N[C@@H](NC(=O)c1ccncc1)C(=O)N3CC2,inactive,–
O=S(=O)(O)C(F)(F)C(F)(F)C(F)(F)C(F)(F)F,inactive,–
ClC1=C(Cl)[C@]2(Cl)[C@@H]3[C@@H](Cl)[C@H]4O[C@H]4[C@@H]3C1(Cl)C2(Cl)Cl,inactive,–
NS(=O)(=O)C(F)(F)C(F)(F)C(F)(F)C(F)(F)C(F)(F)C(F)(F)C(F)(F)C(F)(F)F,–,17.3 µM (active) and 9.88 µM (active) and 7.69 µM (active)
Clc1ccc(C(Cl)(Cl)Cl)cc1,inactive,–
Cc1cc(O)ccc1Cl,inactive,–
Cc1cccc([N+](=O)[O-])c1,inactive,–
CC(C)(c1ccccc1)c1ccc(O)cc1,–,34.7 µM (active)
O=S(=O)(O)C(F)(F)C(F)(F)C(F)(F)C(F)(F)C(F)(F)C(F)(F)F,inactive,–
Cc1ccccc1O,inactive,–
O=C(O)C(F)(F)C(F)(F)C(F)(F)C(F)(F)C(F)(F)C(F)(F)C(F)(F)C(F)(F)F,inactive,48.5 µM (active)
CCNc1nc(NC(C)C)nc(SC)n1,inactive,–
CCOP(=S)(OCC)SCSC(C)(C)C,inactive,–
CCCCCCOC(=O)c1ccccc1C(=O)OCCCCCC,inactive,–
CC1=C2C[C@H]3[C@@H](CC=C4C[C@@H](O)CC[C@@]43C)[C@@H]2CC[C@]12O[C@@H]1C[C@H](C)CN[C@H]1[C@H]2C,inactive,–
O=C(O)C(F)(F)C(F)(F)C(F)(F)C(F)(F)C(F)(F)C(F)(F)C(F)(F)C(F)(F)C(F)(F)F,–,31.2 µM (active) and 17.9 µM (active) and 19.4 µM (active)
CCSC(=O)N(CC)C1CCCCC1,inactive,–

Structure (SMILES),outcome,AC50
COc1ccc(O)c(C(C)(C)C)c1,inactive,–
ClC(Cl)=C(c1ccc(Cl)cc1)c1ccc(Cl)cc1,–,14.1 µM (active)
Nn1cnnc1,inactive,–
O=NN(c1ccccc1)c1ccccc1,inactive,–
CCCCCCCCCC[N+](C)(C)CCCCCCCCCC,–,3.39 µM (active)
Cc1ccc(O)c(C)c1,inactive,–
O=C(O)C(F)(F)C(F)(F)C(F)(F)C(F)(F)C(F)(F)F,inactive,–
C[C@]12CCC(=O)C=C1CC[C@@H]1[C@@H]2CC[C@@]2(C)[C@H]1CC[C@]2(C)O,inactive,–
CC#Cc1cc(C)nc(Nc2ccccc2)n1,inactive,–
CCOCCOC(C)=O,inactive,–
Clc1ccc(C(c2ccccc2Cl)C(Cl)(Cl)Cl)cc1 (stereo not given),–,6.32 µM (active)
CN(C)c1nc(=O)n(C2CCCCC2)c(=O)n1C,inactive,–
CC(c1ccc(O)cc1)(c1ccc(O)cc1)c1ccc(O)cc1,–,8.14 µM (active)
Nc1ccc(-c2ccc(N)cc2)cc1,inactive,–
Oc1ccc(C(c2ccc(O)cc2)(C(F)(F)F)C(F)(F)F)cc1,–,7.41 µM (active)
O=C(NC(=O)c1c(F)cccc1F)Nc1cc(Cl)c(OC(F)(F)C(F)F)c(Cl)c1,inactive,–
Sc1ccccc1,inactive,–
c1cc2ccc3cccc4ccc(c1)c2c34,inactive,–
c1ccc(-c2ccccc2)cc1,inactive,–
